# Calls of active or inactive are those of the source. How the source made its calls: active means hit-call score of the fitted dose curve at least 0.9, where 1 is the maximum; inactive means score below 0.9.
# Key:
# Settings in all cases: mRNA level, 48 h; actives raise or lower the signal
# [1] = read-out: growth arrest and DNA damage 45 (GADD45B), GADD45B (gene 4616); test: LTEA_HepaRG_GADD45B: Life Technologies and Expression Analysis (LTEA) Assay for growth arrest and DNA damage 45 (GADD45B) using HepaRG (AID 2283461)
# Method in brief: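 HepaRG, ~100,000 cells/well, 48 h plating; serum-free induction medium; cpd 100 uM top, half-log x8, 0.5% DMSO, duplicate, 48 h; lysis in RLT, RNA isolation, qRT-PCR; norm ACTB/GAPDH/POLR2A; bidirectional fit vs DMSO.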
# [2] = read-out: ABC Transporter (ABCC3), ABCC3 (gene 8714); test: LTEA_HepaRG_ABCC3: Life Technologies and Expression Analysis (LTEA) Assay for ABC Transporter (ABCC3) using HepaRG (AID 2283462)
# Method in brief: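 Human HepaRG, 48 h dosing, 8-pt half-log series from 100 uM, 0.5% DMSO vehicle, duplicates. ABCC3 mRNA by TaqMan qRT-PCR, housekeeping-normalized; bidirectional curve fit vs DMSO.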
# [3] = read-out: ABC Transporter (ABCB11), ABCB11 (gene 8647); test: LTEA_HepaRG_ABCB11: Life Technologies and Expression Analysis (LTEA) Assay for ABC Transporter (ABCB11) using HepaRG (AID 2283463)
# Method in brief: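 Differentiated human HepaRG cells were exposed for 48 h in serum-free induction medium to eight half-log concentrations up to 100 uM in 0.5% DMSO. ABCB11 mRNA was quantified by qRT-PCR, normalized to ACTB, GAPDH and POLR2A, and fitted bidirectionally versus DMSO.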
# [4] = read-out: ABC Transporter (ABCC2), ABCC2 (gene 1244); test: LTEA_HepaRG_ABCC2: Life Technologies and Expression Analysis (LTEA) Assay for ABC Transporter (ABCC2) using HepaRG (AID 2283464)
# Method in brief: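 HepaRG, 48 h post-plating; serum-free induction medium; cpd 8-pt, 100 uM top, half-log, 0.5% DMSO, duplicate, 48 h. Readout: ABCC2 mRNA by qRT-PCR, norm. ACTB/GAPDH/POLR2A. Bidirectional fit vs DMSO baseline.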
# [5] = read-out: Broad substrate specificity ATP-binding cassette transporter ABCG2 (Homo sapiens) (UniProt Q9UNQ0); test: LTEA_HepaRG_ABCG2: Life Technologies and Expression Analysis (LTEA) Assay for ABC Transporter (ABCG2) using HepaRG (AID 2283465)
# Method in brief: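 Differentiated HepaRG cells in serum-free induction medium were exposed for 48 h, in duplicate, to eight half-log concentrations up to 100 uM in 0.5% DMSO. ABCG2 mRNA was measured by TaqMan qRT-PCR, normalized to ACTB, GAPDH and POLR2A, and fitted bidirectionally versus DMSO.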
# [6] = read-out: ATP-citrate lyase (ACLY), ACLY (gene 47); test: LTEA_HepaRG_ACLY: Life Technologies and Expression Analysis (LTEA) Assay for ATP-citrate lyase (ACLY) using HepaRG (AID 2283466)
# Method in brief: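 Differentiated human HepaRG cells in serum-free induction medium exposed 48 h, in duplicate, to eight half-log concentrations from 100 uM top in 0.5% DMSO; ACLY mRNA measured by qRT-PCR, normalized to ACTB, GAPDH, POLR2A, fitted bidirectionally versus DMSO.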
# [7] = read-out: Peroxisomal acyl-coenzyme A oxidase 1 (ACOX1) gene, ACOX1 (gene 51); test: LTEA_HepaRG_ACOX1: Life Technologies and Expression Analysis (LTEA) Assay for Peroxisomal acyl-coenzyme A oxidase 1 (ACOX1) gene using HepaRG (AID 2283467)
# Method in brief: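 Differentiated human HepaRG cells were exposed in duplicate for 48 h in serum-free induction medium to eight half-log concentrations up to 100 uM in 0.5% DMSO. ACOX1 mRNA was then quantified by TaqMan qRT-PCR, normalized to ACTB, GAPDH and POLR2A.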
# [8] = read-out: Alkaline Phosphatase, Placental (ALPP) gene, ALPP (gene 250); test: LTEA_HepaRG_ALPP: Life Technologies and Expression Analysis (LTEA) Assay for Alkaline Phosphatase, Placental (ALPP) gene using HepaRG (AID 2283468)
# Method in brief: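 HepaRG, 48 h plating then 48 h dosing, serum-free induction medium, 0.5% DMSO. 8 conc, half-log, max 100 uM, duplicates. Endpoint: ALPP transcript by qRT-PCR, housekeeping-normalized; gain or loss fitted vs DMSO.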
# [9] = read-out: Bcl-2 (BAD) gene, BAD (gene 572); test: LTEA_HepaRG_BAD: Life Technologies and Expression Analysis (LTEA) Assay for Bcl-2 (BAD) gene using HepaRG (AID 2283469)
# Method in brief: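 Differentiated human HepaRG cells in serum-free induction medium were exposed in duplicate for 48 h to eight concentrations (top 100 uM, half-log steps, 0.5% DMSO). BAD mRNA was quantified by qRT-PCR normalised to ACTB, GAPDH and POLR2A, with bidirectional fitting versus DMSO.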
# [10] = read-out: Bcl-2 (BAX) gene, BAX (gene 581); test: LTEA_HepaRG_BAX: Life Technologies and Expression Analysis (LTEA) Assay for Bcl-2 (BAX) gene using HepaRG (AID 2283470)
# Method in brief: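 Differentiated HepaRG cells exposed 48 h in serum-free induction medium, eight half-log concentrations from 100 uM, in duplicate, 0.5% DMSO vehicle. BAX mRNA by TaqMan qRT-PCR, normalised to ACTB, GAPDH and POLR2A.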
# [11] = read-out: adenosine kinase (ADK) gene, ADK (gene 132); test: LTEA_HepaRG_ADK: Life Technologies and Expression Analysis (LTEA) Assay for adenosine kinase (ADK) gene using HepaRG (AID 2283471)
# Method in brief: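 Read-out is ADK transcript level measured by qRT-PCR and normalised to three housekeeping genes. Cells are human HepaRG, dosed for 48 h at up to 100 uM in 0.5% DMSO. Gain or loss of signal is fitted against DMSO controls.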
# [12] = read-out: Alpha-fetoprotein (AFP) gene, AFP (gene 174); test: LTEA_HepaRG_AFP: Life Technologies and Expression Analysis (LTEA) Assay for Alpha-fetoprotein (AFP) gene using HepaRG (AID 2283472)
# Method in brief: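 Differentiated human HepaRG cells exposed 48 h in serum-free induction medium, 8-point half-log series from 100 uM in 0.5% DMSO, duplicate. AFP mRNA by qRT-PCR, normalized to ACTB, GAPDH, POLR2A; bidirectional fit vs DMSO.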
# BCL2L11 (gene 10018) = test: LTEA_HepaRG_BCL2L11: Life Technologies and Expression Analysis (LTEA) Assay for Bcl-2 (BCL2L11) gene using HepaRG (AID 2283473)
# Method in brief: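 Read-out is BCL2L11 transcript level by qRT-PCR, normalized to three housekeeping genes and fitted bidirectionally against 0.5% DMSO vehicle. HepaRG cells received chemicals for 48 h in serum-free induction medium, 100 uM down in half-log dilutions.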
# [13] = read-out: Apoptosis regulator Bcl-2 (Homo sapiens) (UniProt P10415); test: LTEA_HepaRG_BCL2: Life Technologies and Expression Analysis (LTEA) Assay for Bcl-2 gene using HepaRG (AID 2283475)
# Method in brief: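 Differentiated human HepaRG cells in serum-free induction medium exposed 48 h, in duplicate, to 8-point half-log series from 100 uM in 0.5% DMSO. BCL2 mRNA by qRT-PCR (TaqMan/Fluidigm), normalized to ACTB, GAPDH, POLR2A; bidirectional fit against DMSO.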
# [14] = read-out: Bcl-2 (BID) gene, BID (gene 637); test: LTEA_HepaRG_BID: Life Technologies and Expression Analysis (LTEA) Assay for Bcl-2 (BID) gene using HepaRG (AID 2283476)
# Method in brief: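 Gene expression by qRT-PCR in HepaRG cells after 48 h exposure, duplicate wells, eight half-log concentrations topping at 100 uM in 0.5% DMSO. Normalized to ACTB, GAPDH, POLR2A; bidirectional fitting relative to DMSO.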
# Caspase-3 (Homo sapiens) = Caspase-3 (Homo sapiens) (UniProt P42574); test: LTEA_HepaRG_CASP3: Life Technologies and Expression Analysis (LTEA) Assay for cysteine-aspartic acid protease (CASP3) using HepaRG (AID 2283477)
# Method in brief: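 Read-out is CASP3 mRNA level by TaqMan qRT-PCR in human HepaRG cells after 48 h chemical exposure. Eight half-log concentrations topping at 100 uM were tested in 0.5% DMSO; gain or loss was fitted relative to DMSO.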
# [15] = read-out: Cytochrome P450 (CYP24A1), CYP24A1 (gene 1591); test: LTEA_HepaRG_CYP24A1: Life Technologies and Expression Analysis (LTEA) Assay for Cytochrome P450 (CYP24A1) using HepaRG (AID 2283478)
# Method in brief: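 HepaRG, 48 h chemical exposure, 8-pt half-log CRC from 100 uM, 0.5% DMSO vehicle, duplicates. Endpoint: CYP24A1 mRNA by Fluidigm TaqMan qRT-PCR, normalized ACTB/GAPDH/POLR2A; gain/loss fit vs DMSO.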
# [16] = read-out: Cytochrome P450 (CYP1A2), CYP1A2 (gene 1544); test: LTEA_HepaRG_CYP1A2: Life Technologies and Expression Analysis (LTEA) Assay for Cytochrome P450 (CYP1A2) using HepaRG (AID 2283479)
# Method in brief: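 CYP1A2 transcript induction or loss, quantified by Fluidigm qRT-PCR against three housekeeping genes, was fitted bidirectionally against 0.5% DMSO controls. Human HepaRG cells received eight half-log concentrations from 100 uM over 48 h.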
# [17] = read-out: cysteine-aspartic acid protease (CASP8), CASP8 (gene 841); test: LTEA_HepaRG_CASP8: Life Technologies and Expression Analysis (LTEA) Assay for cysteine-aspartic acid protease (CASP8) using HepaRG (AID 2283480)
# Method in brief: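 Differentiated human HepaRG cells, plated 48 h then switched to serum-free induction medium, were exposed in duplicate for 48 h to 8 half-log concentrations up to 100 uM in 0.5% DMSO. CASP8 mRNA was quantified by qRT-PCR, normalized to ACTB/GAPDH/POLR2A.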
# [18] = read-out: Apolipoprotein A-V (APOA5) gene, APOA5 (gene 116519); test: LTEA_HepaRG_APOA5: Life Technologies and Expression Analysis (LTEA) Assay for Apolipoprotein A-V (APOA5) gene using HepaRG (AID 2283474)
# Method in brief: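 Readout is APOA5 transcript level by qRT-PCR on Fluidigm dynamic arrays, normalized to three housekeeping genes. HepaRG cultures received chemicals for 48 h at up to 100 uM (half-log steps, 0.5% DMSO), with gain or loss scored relative to DMSO.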
# Caspase-3 (Homo sapiens), sequence (P42574 whole entry, looked up): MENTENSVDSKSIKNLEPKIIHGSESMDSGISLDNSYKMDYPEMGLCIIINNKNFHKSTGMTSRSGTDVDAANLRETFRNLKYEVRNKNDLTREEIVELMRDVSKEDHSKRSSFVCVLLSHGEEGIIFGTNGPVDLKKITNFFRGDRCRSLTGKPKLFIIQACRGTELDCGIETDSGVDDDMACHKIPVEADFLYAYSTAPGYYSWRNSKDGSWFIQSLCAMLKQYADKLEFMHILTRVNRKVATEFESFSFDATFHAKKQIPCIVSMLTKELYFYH
# Apoptosis regulator Bcl-2 (Homo sapiens), sequence (P10415 whole entry, looked up): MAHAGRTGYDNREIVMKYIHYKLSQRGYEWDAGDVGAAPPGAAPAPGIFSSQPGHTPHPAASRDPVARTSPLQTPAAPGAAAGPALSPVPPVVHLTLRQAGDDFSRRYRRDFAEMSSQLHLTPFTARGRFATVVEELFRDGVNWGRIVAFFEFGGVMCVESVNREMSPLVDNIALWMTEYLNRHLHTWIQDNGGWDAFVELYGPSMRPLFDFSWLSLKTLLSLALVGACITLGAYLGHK
# Broad substrate specificity ATP-binding cassette transporter ABCG2 (Homo sapiens), sequence (Q9UNQ0 whole entry, looked up): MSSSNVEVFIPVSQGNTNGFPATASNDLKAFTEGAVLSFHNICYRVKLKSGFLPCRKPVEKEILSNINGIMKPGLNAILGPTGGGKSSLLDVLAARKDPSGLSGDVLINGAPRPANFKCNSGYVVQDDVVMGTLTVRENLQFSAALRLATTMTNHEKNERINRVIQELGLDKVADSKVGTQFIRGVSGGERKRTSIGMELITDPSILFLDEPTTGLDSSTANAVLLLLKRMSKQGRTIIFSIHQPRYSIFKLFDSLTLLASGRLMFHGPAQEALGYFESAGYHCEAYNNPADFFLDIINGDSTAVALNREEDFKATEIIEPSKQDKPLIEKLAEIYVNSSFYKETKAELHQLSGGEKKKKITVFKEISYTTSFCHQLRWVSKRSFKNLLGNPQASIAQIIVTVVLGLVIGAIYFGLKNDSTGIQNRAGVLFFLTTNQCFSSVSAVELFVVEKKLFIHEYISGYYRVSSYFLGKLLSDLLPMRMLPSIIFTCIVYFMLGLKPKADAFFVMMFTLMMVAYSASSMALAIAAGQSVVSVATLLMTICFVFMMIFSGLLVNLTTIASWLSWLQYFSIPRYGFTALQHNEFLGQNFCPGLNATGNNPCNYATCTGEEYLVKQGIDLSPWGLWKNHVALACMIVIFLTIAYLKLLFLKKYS
smiles,measurement,setting,value
CN1CCCC1=O,outcome,[1],inactive
same,outcome,[2],inactive
same,outcome,[3],inactive
same,outcome,[4],inactive
same,outcome,[5],inactive
same,outcome,[6],inactive
same,outcome,[7],inactive
same,outcome,[8],inactive
same,outcome,[9],inactive
same,outcome,[10],inactive
same,outcome,[11],inactive
same,outcome,[12],inactive
same,outcome,BCL2L11 (gene 10018),inactive
same,outcome,[13],inactive
same,outcome,[14],inactive
same,outcome,Caspase-3 (Homo sapiens),inactive
same,outcome,[15],inactive
same,AC50,[16],31.5 µM (active)
same,outcome,[17],inactive
CCCCCCOCCO,outcome,[1],inactive
same,outcome,[2],inactive
same,outcome,[3],inactive
same,outcome,[4],inactive
same,outcome,[5],inactive
same,outcome,[6],inactive
same,outcome,[7],inactive
same,outcome,[8],inactive
same,outcome,[9],inactive
same,outcome,[10],inactive
same,outcome,[11],inactive
same,outcome,[12],inactive
same,outcome,BCL2L11 (gene 10018),inactive
same,outcome,[18],inactive
same,outcome,[13],inactive
same,outcome,Caspase-3 (Homo sapiens),inactive
same,outcome,[15],inactive
same,outcome,[16],inactive
same,outcome,[17],inactive
O=c1[nH]cc(F)c(=O)[nH]1,outcome,[1],inactive
same,outcome,[2],inactive
same,AC50,[3],64 µM (active)
same,outcome,[4],inactive
same,outcome,[5],inactive
same,outcome,[6],inactive
same,outcome,[7],inactive
same,outcome,[8],inactive
same,outcome,[9],inactive
same,outcome,[11],inactive
same,outcome,[12],inactive
same,outcome,BCL2L11 (gene 10018),inactive
same,AC50,[18],70.9 µM (active)
same,outcome,[13],inactive
same,outcome,[14],inactive
same,outcome,Caspase-3 (Homo sapiens),inactive
same,outcome,[15],inactive
same,AC50,[16],51 µM (active)
same,outcome,[17],inactive
CCCCCCCCCCCC(=O)OC,outcome,[1],inactive
same,outcome,[2],inactive
same,outcome,[3],inactive
same,outcome,[4],inactive
same,outcome,[5],inactive
same,outcome,[7],inactive
same,outcome,[8],inactive
same,outcome,[9],inactive
same,outcome,[10],inactive
same,outcome,[11],inactive
same,outcome,[12],inactive
same,outcome,BCL2L11 (gene 10018),inactive
same,outcome,[18],inactive
same,outcome,[13],inactive
same,outcome,[14],inactive
same,outcome,Caspase-3 (Homo sapiens),inactive
same,outcome,[15],inactive
same,AC50,[16],66.9 µM (active)
same,outcome,[17],inactive
CCCCCCCCCCO,outcome,[1],inactive
same,outcome,[2],inactive
same,outcome,[3],inactive
same,outcome,[4],inactive
same,outcome,[5],inactive
same,outcome,[7],inactive
same,outcome,[8],inactive
same,outcome,[9],inactive
same,outcome,[10],inactive
same,outcome,[11],inactive
same,outcome,[12],inactive
same,outcome,BCL2L11 (gene 10018),inactive
same,outcome,[13],inactive
same,outcome,[14],inactive
same,outcome,Caspase-3 (Homo sapiens),inactive
same,outcome,[15],inactive
same,outcome,[16],inactive
same,outcome,[17],inactive
Cc1cccc([N+](=O)[O-])c1C,outcome,[1],inactive
same,outcome,[2],inactive
same,outcome,[3],inactive
same,outcome,[4],inactive
same,outcome,[5],inactive
same,outcome,[7],inactive
same,outcome,[8],inactive
same,outcome,[9],inactive
same,outcome,[10],inactive
same,outcome,[11],inactive
same,outcome,[12],inactive
same,outcome,BCL2L11 (gene 10018),inactive
same,outcome,[18],inactive
same,outcome,[13],inactive
same,outcome,[14],inactive
same,outcome,Caspase-3 (Homo sapiens),inactive
same,outcome,[15],inactive
same,outcome,[16],inactive
same,outcome,[17],inactive
